An excerpt weighted towards active compounds, which were near 2.2% of everything screened.
LDHA inh: LDHA (human) enzyme inhibition | hit rate 0.15% among 480,000 | activity change, % (values are at about 110 or 230 µM) | purified LDHA, NADH/diaphorase-resazurin fluorescence; stronger effect = lower value | P00338; in the data active means activity change below about -30%; inconclusive means mostly about -25% to -30%;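 further: plate controls were DMSO wells for no effect and wells without enzyme for full effect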
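Human LDH5 (2 nM) was incubated with 0.06 mM NADH and 0.2 mM pyruvate for 5 min at room temperature in Tris pH 7.4. Remaining NADH was coupled through diaphorase/resazurin, and resorufin fluorescence was read at 0 and 20 min.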
TGFb SMAD3 inh: inhibitors of TGF-b signaling; HepG2 CAGA-GFP TGF-b/SMAD3 reporter, GFP fluorescence, 18 h; TGF-beta stimulated, 500 pg/mL final; Potency, µM (titrated, usually from 46.1 µM), without a hit: at the highest dose activity, negative = inhibition, usual class: inhibitors; hit rate 1.2% among 410,000; AID 588855; further: potency means the concentration at half of the fitted maximal effect; on the % scale 0 is the no-effect control and ±100 the full control effect; nearly all actives have a fitted effect of over 65% in size
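Using HEPG2 CAGA-GFP reporter cells at 1000 cells/well, we pinned test compounds, stimulated with recombinant TGF-beta (500 pg/mL final) and measured total well GFP after 18 h.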
ATXN viability: viability counter-screen for ATXN expression inhibitors | S2 cells (HEK-293 line with an ATXN2-luciferase reporter) viability, CellTiter-Fluor protease fluorescence, 24 h | Potency, µM (top dose mostly 56.7 µM), hits mostly cytotoxic | hit rate 0.49% among 400,000 | AID 651635; further: potency means the concentration at half of the fitted maximal effect; nearly all actives have a fitted effect of over 40% in size
ATXN2 expr inh: ATXN2 expression inhibition | hit rate 0.72% among 360,000 | AID 1745845 | Potency, µM (titrated, usually from 57 µM), without a hit: at the highest dose activity change, negative = inhibition, most hits filed as inhibitors | HEK-293 ATXN2-luciferase reporter, luminescence, 24 h; further: potency means the concentration at half of the fitted maximal effect; on the % scale 0 is the no-effect control and ±100 the full control effect; nearly all actives have a fitted effect of over 55% in size
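ATXN2-luciferase reporter cells (luciferase flanked by upstream and downstream ATXN2 gene portions) were treated 24 h at 37 °C with compounds at up to 57 uM. SteadyGlo luminescence gave expression; GF-AFC fluorescence gave viability.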
HepG2 viability: HepG2 cytotoxicity, counter-screen for TGF-b inhibitors. hit rate 0.76% among 410,000. HepG2 CAGA-GFP viability, ATP luminescence, 18 h. AID 588856. Potency, µM (series often up to 46.1 µM), for inactives: top-dose activity change, negative = cytotoxicity, hits mostly cytotoxic; further: potency means the concentration at half of the fitted maximal effect
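HepG2 CAGA-GFP cells (1000/well, DMEM with 1% FBS) received compound, then TGF-beta at 500 pg/mL final, and were incubated 18 hours at 37 degrees C. Viability was read by CellTiter-Glo luminescence. Media-only wells were set as complete cell-killing and DMSO as no toxicity.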
IDH1 R132H inh: human IDH1 R132H inhibition | hit rate 0.093% among 390,000 | AID 602179 | O75874 | IDH1-R132H enzyme, NADPH consumption, diaphorase/resazurin fluorescence | Potency, µM (doses to about 76.6 µM), inactives show at the top dose activity change, negative = inhibition, actives largely listed as inhibitors; further: potency means the concentration at half of the fitted maximal effect; on the % scale 0 is the no-effect control and ±100 the full control effect; nearly all actives have a fitted effect of over 65% in size
Target sequence (O75874 whole entry R132H, stated change not applied): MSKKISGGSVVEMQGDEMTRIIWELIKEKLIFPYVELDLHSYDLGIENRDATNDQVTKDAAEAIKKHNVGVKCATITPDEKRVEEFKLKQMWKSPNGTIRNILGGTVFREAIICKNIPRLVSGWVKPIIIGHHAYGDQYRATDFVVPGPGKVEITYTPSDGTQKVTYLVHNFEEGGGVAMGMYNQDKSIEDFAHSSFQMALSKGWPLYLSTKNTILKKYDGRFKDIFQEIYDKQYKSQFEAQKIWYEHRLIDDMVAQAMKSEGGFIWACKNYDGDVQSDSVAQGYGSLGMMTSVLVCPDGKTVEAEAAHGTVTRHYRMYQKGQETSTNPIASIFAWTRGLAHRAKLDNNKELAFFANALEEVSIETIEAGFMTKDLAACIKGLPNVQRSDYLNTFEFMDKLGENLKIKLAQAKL
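IDH1-R132H (0.5 ug/mL dispensed) in pH 7.5 Tris buffer was preincubated 30 min with compound, then given a substrate mix of 0.016 mM NADPH and 2 mM alpha-KG for 80 min at room temperature; remaining NADPH was read by diaphorase/resazurin fluorescence.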
Starred values were filed as active, the others as inactive; [ ] = dose if it differs, or a comment. Unless noted, the call rests on the fitted dose curve; in most records, active means well fitted curve in the direction sought with a large enough effect; inconclusive means small, poorly fitted or top-dose-only effect, or another doubt; inactive means no such curve, though single readings can be large; an effect the other way counts as inactive or inconclusive.

What do the screens show for `COc1ccc(NC(=O)COC(=O)C2CC(=O)N(c3ccc(OC(C)C)cc3)C2)cc1` (configuration not stated)?
LDHA inh: -1; TGFb SMAD3 inh: -19%; ATXN viability: inactive; ATXN2 expr inh: 11%; HepG2 viability: -6%; IDH1 R132H inh: -3%

Results for Nc1cc(C(=O)O)c(N)c2c1C(=O)c1ccccc1C2=O ?
LDHA inh: 5; TGFb SMAD3 inh: inconclusive; ATXN viability: 14µM*; ATXN2 expr inh: inconclusive; HepG2 viability: -11%; IDH1 R132H inh: 0%

Results for CCCS(=O)(=O)NC(=O)C1(C)CCN(C(=O)c2ccc(OC(F)F)cc2)C1 (configuration not stated) ?
LDHA inh: 0; TGFb SMAD3 inh: 0%; ATXN viability: inactive; ATXN2 expr inh: 11%; HepG2 viability: -9%

What do the screens show for `COc1cc(/C=C2/CCCC(C(=O)C(F)(F)F)=C2O)ccc1O`?
LDHA inh: 3; TGFb SMAD3 inh: 9%; ATXN viability: inactive; ATXN2 expr inh: 31%; HepG2 viability: -11%; IDH1 R132H inh: -13%

How did COc1ccc(C(=O)n2nc(-c3ccco3)nc2N)cc1 do in these assays?
LDHA inh: 2; TGFb SMAD3 inh: -12%; ATXN viability: inactive; ATXN2 expr inh: -3%; HepG2 viability: -1%; IDH1 R132H inh: 3%

What do the screens show for `COc1cc(/C=C(\C#N)c2nc3ccc(C)cc3[nH]2)cc([N+](=O)[O-])c1O`?
LDHA inh: 29; TGFb SMAD3 inh: inconclusive; ATXN viability: 18µM*; ATXN2 expr inh: 37%; HepG2 viability: -3%; IDH1 R132H inh: 18%

Results for O=S(=O)(NCc1ccc(F)cc1)c1ccc2[nH]c3c(c2c1)CCCCC3 ?
LDHA inh: -5; TGFb SMAD3 inh: inconclusive; ATXN viability: inactive; ATXN2 expr inh: -17%; HepG2 viability: -62%; IDH1 R132H inh: -10%

What do the screens show for `COc1cccc2c1C1COC3C4CC(C(=O)O)C(C(C2)N13)N4C` (configuration not stated)?
LDHA inh: -6; TGFb SMAD3 inh: inconclusive; ATXN viability: inconclusive; ATXN2 expr inh: 11µM*; HepG2 viability: -45%; IDH1 R132H inh: 4%

What do the screens show for `COC(=O)c1ccc2c(C(=Nc3ccc(N(C)C(=O)CN4CCN(C)CC4)cc3)c3ccccc3)c(O)[nH]c2c1`?
ATXN2 expr inh: 24µM*

What do the screens show for `CCN1C(=O)c2ccc(C(=O)NCc3ccco3)cc2C1=O`?
LDHA inh: -1; TGFb SMAD3 inh: -3%; ATXN viability: 0.16µM*; ATXN2 expr inh: -17%; HepG2 viability: 5%; IDH1 R132H inh: 2%

Results for C=C1C(=O)C=C2CN(C(=O)c3ccccc3)[C@@](Cc3ccc(F)cc3)(C(=O)OC)[C@@H]12 ?
LDHA inh: -10; TGFb SMAD3 inh: 1.8µM*; ATXN viability: 4.5µM*; ATXN2 expr inh: 3.2µM*; HepG2 viability: 3.2µM*; IDH1 R132H inh: 1%[38.3 µM]

Results for O=C(Nc1nc(-c2ccc(Cl)cc2)cs1)c1ccc(CN2CCOCC2)cc1 ?
LDHA inh: -7

Results for COc1cccc(/C=C2\SC(=S)N(CCCC(=O)N(CCO)c3ccccc3)C2=O)c1 ?
LDHA inh: -1; TGFb SMAD3 inh: inconclusive; ATXN viability: inconclusive; ATXN2 expr inh: 22µM*; HepG2 viability: -58%; IDH1 R132H inh: -1%

What do the screens show for `Nc1c(C(=O)Nc2cccc(C(=O)O)c2)sc2nc3c(cc12)CCCC3`?
LDHA inh: 1; TGFb SMAD3 inh: 2%; ATXN viability: inactive; ATXN2 expr inh: 4µM*; HepG2 viability: 8%; IDH1 R132H inh: 22%

How did O=C(NC(=S)Nc1cccnc1)c1cccc(Br)c1 do in these assays?
LDHA inh: -4; TGFb SMAD3 inh: -26%; ATXN viability: inactive; ATXN2 expr inh: 15%; HepG2 viability: 2%; IDH1 R132H inh: 8%

Bioassay records from PubChem.
